For part of these data: Potency and affinity values are given separately.
Assays:
[1] = tested on: Staphylococcus aureus; experiment: Antibacterial activity against Staphylococcus aureus MRSA ATCC 43300 (CO-ADD:GP_020); MIC in CAMBH media using NBS plates, by Resazurin F(560/590); assay type: functional; conditions: Concentration 20 uM, ASSAY_TEST Inhibition of Bacterial Growth, detection method Resazurin, Fluorescence (ex560/em590), MEDIA CAMHB, plate type 384well, CORNING #3640, time 18 hr
[2] = tested on: Acinetobacter baumannii; experiment: Antibacterial activity against Acinetobacter baumannii ATCC 19606 (CO-ADD:GN_034); MIC in CAMBH media using NBS plates, by Resazurin F(560/590); assay type: functional; conditions: Concentration 20 uM, ASSAY_TEST Inhibition of Bacterial Growth, detection method Resazurin, Fluorescence (ex560/em590), MEDIA CAMHB, plate type 384well, CORNING #3640, time 18 hr
[3] = tested on: Escherichia coli; experiment: Antibacterial activity against Escherichia coli ATCC 25922 (CO-ADD:GN_001); MIC in CAMBH media using NBS plates, by Resazurin F(560/590); assay type: functional; conditions: Concentration 20 uM, ASSAY_TEST Inhibition of Bacterial Growth, detection method Resazurin, Fluorescence (ex560/em590), MEDIA CAMHB, plate type 384well, CORNING #3640, time 18 hr
[4] = tested on: Klebsiella pneumoniae; conditions: Concentration 20 uM; ASSAY_TEST Inhibition of Bacterial Growth; detection method Absorption (OD600); MEDIA CAMHB; plate type 384well; NBS; CORNING #3640; time 18 hr
[5] = tested on: Candida albicans; conditions: 20 µM
[6] = tested on: Cryptococcus neoformans; conditions: Concentration 20 uM; ASSAY_TEST Inhibition of Fungal Growth; detection method Resazurin; Absorption (OD600-OD570); plate type 384well; NBS; CORNING #3640

Which results are given for `Cc1ccc(N2C(=O)C(=CN)C(=O)N(c3ccc(C)cc3)C2=O)cc1`?
Inhibition [1]: 17.58%; Inhibition [2]: 4.93%; Inhibition [3]: 4.14%; Inhibition [4]: 11.65%; Inhibition [5]: -1.3%; Inhibition [6]: -7.68%

How did the Inhibition [1] turn out when `CCc1cc2c(cc1-c1csc(CC(=N)NO)n1)C(C)(C)CCC2(C)C` was run?
The Inhibition was 9.42%.

And the Inhibition [2]?
Its Inhibition is 7.35%.

What about the Inhibition [3] of the same molecule?
Its Inhibition is -22.59%.

What about the Inhibition [4] of the same molecule?
The Inhibition was 1.69%.

And the Inhibition [5]?
The Inhibition was 7.1%.

What about the Inhibition [6] of the same molecule?
Its Inhibition is 24.54%.

With `CN1CCCC1c1ccc(O)nc1` (centres undefined) as the molecule, how does the Inhibition [1] read?
Its Inhibition is 23.44%.

What about the Inhibition [2] of the same molecule?
The Inhibition was -7.12%.

What about the Inhibition [3] of the same molecule?
Its Inhibition is 16.87%.

What about the Inhibition [4] of the same molecule?
The Inhibition was 15.46%.

And the Inhibition [5]?
The Inhibition was -1.49%.

And the Inhibition [6]?
The Inhibition was -7.69%.

Which Inhibition [1] does the source give for `NN=C1C(Cl)=C(Cl)C(Cl)=C1Cl` here?
The Inhibition was -27.05%.

What about the Inhibition [2] of the same molecule?
The Inhibition was -7.11%.

What about the Inhibition [3] of the same molecule?
Its Inhibition is -15.84%.

And the Inhibition [4]?
Its Inhibition is 1.32%.

And the Inhibition [5]?
Its Inhibition is 38.7%.

And the Inhibition [6]?
Its Inhibition is 5.21%.

Which Inhibition [1] does the source give for `O=C1/C(=C\c2ccccc2)C2OCC=C3CN4CCC56c7ccccc7N1C5C2C3CC46` (centres undefined) here?
Its Inhibition is 33.46%.

And the Inhibition [2]?
Its Inhibition is -0.22%.

What about the Inhibition [3] of the same molecule?
Its Inhibition is 16.65%.

What about the Inhibition [4] of the same molecule?
Its Inhibition is 12.64%.

And the Inhibition [5]?
The Inhibition was -0.43%.

And the Inhibition [6]?
Its Inhibition is -4.36%.

Which Inhibition [1] does the source give for `CN1CCN(c2nc(N)cc(O)n2)CC1` here?
Its Inhibition is -8.8%.

And the Inhibition [2]?
The Inhibition was 13.73%.

And the Inhibition [3]?
The Inhibition was 3.5%.

What about the Inhibition [4] of the same molecule?
The Inhibition was 7.87%.

What about the Inhibition [5] of the same molecule?
Its Inhibition is 7.43%.

What about the Inhibition [6] of the same molecule?
Its Inhibition is -4.09%.

`CN1C2c3ccccc3C3C4c5ccccc5C(C31)C(C2[N+](=O)[O-])N4C` (centres undefined) was tested. Which Inhibition [1] did it give?
Its Inhibition is 16.96%.

What about the Inhibition [2] of the same molecule?
The Inhibition was 4.34%.

What about the Inhibition [3] of the same molecule?
The Inhibition was 9.05%.

And the Inhibition [4]?
The Inhibition was 7.01%.

What about the Inhibition [5] of the same molecule?
Its Inhibition is 2.24%.

And the Inhibition [6]?
The Inhibition was -16.47%.

Which results are given for `N#CC(C#N)=Cc1ccc(C=C(C#N)C#N)cc1`?
Inhibition [1]: -4.05%; Inhibition [2]: -13.9%; Inhibition [3]: 2.09%; Inhibition [4]: 11.67%; Inhibition [5]: 36.5%; Inhibition [6]: -3.4%

Which Inhibition [1] does the source give for `O=C1CCCN1CC#CCN1CCCC1` [OXOTREMORINE] here?
The Inhibition was -8.85%.

And the Inhibition [2]?
Its Inhibition is 7.42%.

And the Inhibition [3]?
Its Inhibition is 9.1%.

What about the Inhibition [4] of the same molecule?
The Inhibition was 1.39%.

And the Inhibition [5]?
The Inhibition was 0.18%.

And the Inhibition [6]?
Its Inhibition is -12.14%.

Reference: ChEMBL document CHEMBL4296182, “CO-ADD screening of NIH NCI Diversity Set V”
